# Bioassay records as filed in PubChem.
# These entries were drawn from the full list.
# aSyn UTR act = Activators via SNCA 5'UTR binding, MLPCN; alpha-synuclein 5'UTR reporter, activators screen; activity score, % (tested at 7.5 µM), hits read low; 300,000 tested, 7.1% active; AID 1814, 2009; in the data active = activity score below about -60%
# Hits are given with their value; 0 = inactive.
SMILES,aSyn UTR act
CCCCc1nc2cc(C(=O)N3CCCCC3C(=O)OC)ccc2o1 (stereo unspecified),-98
C=CCn1c(SCc2c(C)noc2C)nc2sc3c(c2c1=O)CCCCC3,0
CC1CCC/C(=C(\C#N)c2nc(-c3cc4ccccc4oc3=O)cs2)C1 (stereo unspecified),-122
O=C(Nc1ccc(NC(=O)c2cccnc2Cl)cc1)c1cccc(Cl)c1,-102
COc1ccc(C2C(O)C(c3c[nH]c4ccccc34)=NN2C(=O)CCl)cc1 (stereo unspecified),0
Cc1[nH]c2ccccc2c1C(=O)C(=O)Nc1ccc2c(c1)OCO2,-91
CCCCc1noc2c1/C(=N\O)CC(c1ccccc1)C2 (stereo unspecified),-77
COc1ccccc1NC1=C(Cl)C(=O)N(c2ccccc2)C1=O,-70.3
FC(F)(F)c1cc(Oc2ccccc2Cl)nc(-c2ccccn2)n1,0
CC(=O)N1N=C(c2ccc(C)cc2)OC1c1ccc(Br)cc1 (stereo unspecified),-174
CC(=O)Nc1ccc(SCC(=O)c2cc(C)n(C)c2C)cc1,-69
Cc1ccc(OCc2cc(C(=O)NCC(C)(C)N3CCOCC3)no2)cc1C,-121.8
Cc1ccccc1NC(=O)c1ccccc1O,-118
CCCCN(CC)S(=O)(=O)c1ccc(C(=O)Nc2nnc(-c3ccccc3Cl)o2)cc1,0
Cc1cc(SCC(=O)N/N=C/c2ccc(O)c(O)c2O)c(C)cc1Br,0
COc1ccc(C(=O)Nc2nc(-c3cccs3)c(NC(C)=O)s2)cc1,-83.4
Cc1ccccc1NC(=O)OCc1ccccc1,-84
CC(C)(C)c1cc(C(=O)NCc2cc(F)cc3c2OCOC3)n(Cc2ccccc2)n1,-109
Cc1ccc(/C=N/Nc2ccc(C(=O)O)cc2)s1,0
COC(=O)c1ccccc1NC(=O)c1ccc(-c2ccccc2F)o1,-129.5
Oc1ccc(N=Nc2n[nH]c(-c3ccc(Cl)cc3)n2)cc1,-109
NC(=O)c1cc2c3ccccc3ccn2c1-c1ccccc1,0
Cc1c(-c2nc(N)nc(Nc3ccc(F)cc3)n2)oc2ccccc12,-95
O=C(NCC1CCCO1)c1cc2ccccc2cc1O (stereo unspecified),-125.2
CCCCOC(=O)c1ccc(NC(=O)C2CCCO2)cc1 (stereo unspecified),-75
SMILES,aSyn UTR act
COc1ccc(-c2cn3c(n2)CCC3)cc1,-91
Cn1/c(=N\NC(=O)C2CCCCC2)sc2ccccc21,-141
CCOC(=O)c1sc(NC(=O)Nc2ccc(Cl)cc2)nc1C,-175
CCCc1ccc2oc(C(=O)N3CCC(O)CC3)c(C)c2c1,-89.2
Cc1c(C)n(CCO)c2ncnc(Nc3ccc(F)cc3)c12,-64
CC(=O)Nc1nc(-c2ccc3c(c2)OCO3)cs1,-130
Cc1ccc(C(=O)CNc2ccc(C)c(Cl)c2)cc1,-68
CN(C)c1ccc(/C=N/Nc2cccc(C(=O)O)c2)cc1,0
OCC1(Cc2ccccc2)CCN(Cc2cnc(-c3ccc(Cl)cc3)nc2)CC1,-74
CCN(CC)S(=O)(=O)c1cccc(C(=O)N/N=C(\C)c2ccc(O)cc2O)c1,0
c1csc(C2=NNC(=NC3CCCCC3)SC2)c1,-165
CCc1ccc(Oc2coc3cc(OCC(=O)Nc4cc(C)ccc4C)ccc3c2=O)cc1,0
O=C(Nc1ccc(N2CCCCCC2)cc1)c1ccccc1Cl,-252
CCCS(=O)(=O)N1CCC(C(=O)NC2CCC(C)CC2)CC1 (stereo unspecified),-64
CCOc1ccc(/C=C2\CCc3ccccc3C2=O)cc1,-170
Cn1ccnc1SCC(=O)N1CCc2ccccc21,-68.9
O=C(NC(=S)Nc1ccc2c(c1)OCCO2)c1ccco1,-114
COc1cccc(NC(=O)c2nn(C)cc2Br)c1,-105.2
O=C(CNc1ccccc1)N/N=C/c1c(O)ccc2ccccc12,0
COc1ccc2c(=O)c(-c3ccc(OC)c(OC)c3)coc2c1,-97.2
O=[N+]([O-])c1ccccc1S(=O)(=O)c1ccccc1[N+](=O)[O-],-62.5
FC(F)(F)c1ccc2c(c1)nc1n2CCCC1,-65
O=[N+]([O-])c1cccc(-c2cn(-c3ccccc3)c(=S)[nH]2)c1,-179
COc1ccc2nc(/N=C\N(C)C)sc2c1,-91.5
Fc1ccc(-c2csc(N3CCSCC3)n2)cc1,-63
SMILES,aSyn UTR act
CCn1c(=N)n(CC(=O)c2ccc(Cl)c(Cl)c2)c2ccccc21,-186
CC(=O)Cc1nsc(NC(=O)c2cccs2)n1,-67
O=C(CC1CCCCC1)NCc1ccccc1Cl,-107
Clc1cccc(/C=N/Nc2nnc(Cl)c3ccccc23)c1,-196.6
COc1cccc(-c2cc(C(=O)NCC3CCCO3)on2)c1 (stereo unspecified),-63.9
O=C(Nc1cccc(-c2nc3ccccc3s2)c1)C1=COCCO1,-82
COc1ccc(Cl)cc1C(=O)Nc1ccc2c(c1)OCO2,-129.9
COc1cc(OC)cc(-c2nc3ccccc3s2)c1,-286
Cc1ccc(NC(=O)c2ccc3c(=O)n4c(nc3c2)CCCCC4)nc1,-71.7
CC1CCN(C(=O)c2cc(-c3ccccc3O)on2)CC1,-82
CCOC(=O)c1ccc(NCc2nc3ccccc3[nH]2)cc1,-149
CC(=O)N=C1SC2CS(=O)(=O)CC2N1c1ccc(-c2nc3ccc(C)cc3s2)cc1 (stereo unspecified),-164
Cc1ccc(O)c(NC(=O)c2cc(-c3ccc(F)cc3)on2)c1,-147
Cc1ccnc(S(=O)(=O)Cc2ccc([N+](=O)[O-])cc2)n1,-70
FC(F)(F)c1cnc(COc2ccc(Cl)cc2Cl)c(Cl)c1,-81.8
Cc1ccc(C(=O)Nc2ncc(Cc3ccc(SC(F)F)cc3)s2)cc1,-163
Cc1ccc(/C=N/Nc2nc3ccccc3[nH]2)s1,-311.7
CCOC(=O)CN1C(=O)S/C(=C/c2cc(C)n(C)c2C)C1=O,-177.4
COC(=O)c1ccc(CN2C(=O)NC3(CCC(C)CC3)C2=O)cc1 (stereo unspecified),-70
S=C(Nc1ccc(Br)cc1)NC1CCCC1,-123.6
O=C(Nc1ccc2ccccc2c1)c1cc(F)c(F)cc1Cl,-140
COC(=O)c1ccc(NC(=O)NC2CCCCC2)cc1,-117
COc1ccccc1CCCNC(=O)C1CCC(=O)N(Cc2ccccc2F)C1 (stereo unspecified),-130.4
CC1CCN(C(=O)c2ccc(S(=O)(=O)Cc3ccccc3F)c([N+](=O)[O-])c2)CC1,-71
O=C(Nc1nccs1)c1ccc(-c2ccc(F)c(Cl)c2)o1,-151
SMILES,aSyn UTR act
COc1ccc(Cl)cc1C(=O)Nc1nc2ccc(S(C)(=O)=O)cc2s1,-73.4
O=C(N=C1c2ccccc2CN1c1ccc(F)cc1)c1ccc(Cl)nc1,-94
Nc1nc(CSc2ncccn2)nc(Nc2ccccc2)n1,-148
Cn1c(=O)n(C)c2cc(NC(=O)c3cc4ccccc4o3)ccc21,-146.0
CC(=O)Oc1ccccc1/C=C/c1ccc2ccccc2[n+]1C,-62
O=[N+]([O-])c1ccccc1/C=N\N1CCN(c2ccccc2)CC1,-201
CCOC(=O)N1CCN(C(=O)CSCC(=O)Nc2nc(-c3ccc(C)cc3)cs2)CC1,-85
CCCc1cc2c(=O)c(-c3ccc4c(c3)OCCO4)coc2cc1OS(C)(=O)=O,-222
O=C(Nc1ccc2c(c1)OCO2)c1c(Cl)nc2sccn12,-205.5
C=CCn1cccc(C(=O)Nc2ccc(C)cc2)c1=O,-132.5
